Measurements published in PubChem BioAssay.
The source made the active and inactive calls.

Columns and labels:
[1] = small molecules captured by biotinylated probe aFSTL3 – biochemical, small-molecule microarray, fluorescence 635/667, stem cell growth factor project, primary screen (AID 1064); settings: higher = more signal;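 note: measures binding of the biotinylated anti-FSTL3 antibody to printed compounds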
[2] = binders from COS7 lysate, DM2A8 probe, primary screen, torsin A project, cell lysate, small-molecule microarray, fluorescence 635/667 (AID 1065); settings: higher = more signal, COS7 lysate expressing mutant human TOR1A
[3] = small molecules captured by biotinylated probe aFGF2 – biochemical, small-molecule microarray, fluorescence 635/667, stem cell growth factor project, primary screen (AID 1067); settings: higher = more signal;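 note: measures binding of biotinylated aFGF2 protein to printed compounds on slides; z-score merges feature fluorescence and signal-to-noise across triplicate slides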
[4] = small molecules captured by biotinylated probe aFGF10 – biochemical, small-molecule microarray, fluorescence 635/667, stem cell growth factor project, primary screen (AID 1071); settings: higher = more signal;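 note: score merges 667 nm spot intensity and signal to noise from triplicate slides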
[5] = target: Neurogenic locus notch homolog protein 2 (Homo sapiens) (UniProt Q04721); assay: small molecules binding Notch2 protein – biochemical, small-molecule microarray, 635 nm fluorescence, stem cell growth factors, primary screen (AID 1073); settings: higher = more signal
[6] = target: Pro-neuregulin-1, membrane-bound isoform (Homo sapiens) (UniProt Q02297); assay: small molecules binding neuregulin-1 protein – biochemical, small-molecule microarray, fluorescence 635/667, psychiatric disease protein project, primary screen (AID 1075); settings: NRG1 binding, 635 nm fluorescence, higher = more signal;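 note: score combines 667 nm spot fluorescence with signal to noise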
[7] = test system: Neuregulin-1 EGF-like domain; assay: small molecules binding NRG1 EGF domain – biochemical, small-molecule microarray, 635 nm fluorescence, primary screen (AID 1081); settings: higher = more signal;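 note: binding of the protein to compounds printed on small-molecule microarray slides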
[8] = FRG1 expression reporter modulators in myotubes – cell-based, C2C12 myotubes, firefly/Renilla luciferase, luminescence, FRG1 inhibition for FSHD, primary screen (AID 1084); settings: FRG1 promoter luciferase, higher = more signal, called active from +8 up or from −8 down
[9] = small molecules captured by biotinylated probe aFST – biochemical, small-molecule microarray, fluorescence 635/667, stem cell growth factor project, primary screen (AID 1086); settings: higher = more signal;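 note: score merges 667 nm fluorescence with signal-to-noise of each printed compound spot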
[10] = binders of probe aHhip on microarray, primary screen, stem cell growth factor project, biochemical, small-molecule microarray, fluorescence 635/667 (AID 1087); settings: higher = more signal;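 note: score merges spot fluorescence at 667nm with spot signal to noise ratio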
[11] = test system: PRMT1 (protein arginine N-methyltransferase 1); assay: small molecules binding arginine methyltransferase PRMT1 – biochemical, small-molecule microarray, 635 nm fluorescence, primary screen (AID 1088); settings: higher = more signal;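 note: binding of Prmt1 protein to compounds spotted on small-molecule microarray slides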
[12] = growth effects on S. cerevisiae YJM789 – YJM789 clinical isolate, OD600, 24 h, basal, primary screen (AID 1089); settings: higher = more signal, called active from +8 up or from −8 down;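 note: growth of clinical yeast isolate S. cerevisiae YJM 789 seeded 1000 cells per well; test concentration not given here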
[13] = S. pombe growth modifiers, basal conditions – strain 972, OD600, 24 h, no modulator, primary screen (AID 1090);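 note: basal condition with compound alone and no growth modifier present; test concentration not given here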; settings: S. pombe 972 growth, higher = more signal, called active from +8 up or from −8 down
[14] = budding yeast growth modifiers under rapamycin – strain BY4716, OD600, 96 h, primary screen (AID 1091); note: test concentration not given here; settings: S. cerevisiae BY4716 + rapamycin, higher = more signal, called active from +8 up or from −8 down
[15] = target: Torsin-1A-interacting protein 2 (Homo sapiens) (UniProt Q8NFQ8); assay: small molecules binding lysate-expressed LULL1 – cell lysate, human LULL1 lysate, 635/667 nm fluorescence, primary screen (AID 1092); settings: small-molecule microarray, hLULL1 lysate binding, 635 nm fluorescence; higher = more signal;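 note: probe is lysate of COS7 cells overexpressing human LULL1; score merges per-feature 667 nm fluorescence with signal-to-noise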
[16] = optical density change of DRC41 E. coli – strain DRC41, OD650, 24 h, E. coli filamentation project, primary screen (AID 1093);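 note: MC1000 strain lacking acrAB efflux and sulA so SOS filamentation is blocked; test concentration not given here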; settings: E. coli DRC41 growth, higher = more signal, called active from +8 up or from −8 down
[17] = probe aLefty2 binding to arrayed compounds – biochemical, biotinylated probe, 635/667 nm fluorescence, primary screen (AID 1094); settings: small-molecule microarray, higher = more signal;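 note: score merges spot fluorescence near 667 nm with spot signal-to-noise ratio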
[18] = test system: Noggin (protein binding on small-molecule microarray); assay: small molecules binding Noggin protein – biochemical, 635/667 nm fluorescence, primary screen (AID 1095); settings: 635 nm fluorescence, higher = more signal;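 note: score merges 667 nm feature fluorescence with signal to noise over triplicate slides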
[19] = target: Neurogenic locus notch homolog protein 3 (Homo sapiens) (UniProt Q9UM47); assay: small molecules binding NOTCH3 protein – biochemical, 635/667 nm fluorescence, primary screen (AID 1096); settings: small-molecule microarray, 635 nm fluorescence, higher = more signal
[20] = probe aEGFR binding to arrayed compounds – biochemical, biotinylated probe, 635/667 nm fluorescence, primary screen (AID 1097); settings: small-molecule microarray, higher = more signal;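 note: probe is a biotinylated anti-EGFR antibody binding compounds printed on slides; score combines fluorescence near 667 nm and signal to noise of each spot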

Sequence of Torsin-1A-interacting protein 2 (Homo sapiens) (Q8NFQ8 whole entry, looked up): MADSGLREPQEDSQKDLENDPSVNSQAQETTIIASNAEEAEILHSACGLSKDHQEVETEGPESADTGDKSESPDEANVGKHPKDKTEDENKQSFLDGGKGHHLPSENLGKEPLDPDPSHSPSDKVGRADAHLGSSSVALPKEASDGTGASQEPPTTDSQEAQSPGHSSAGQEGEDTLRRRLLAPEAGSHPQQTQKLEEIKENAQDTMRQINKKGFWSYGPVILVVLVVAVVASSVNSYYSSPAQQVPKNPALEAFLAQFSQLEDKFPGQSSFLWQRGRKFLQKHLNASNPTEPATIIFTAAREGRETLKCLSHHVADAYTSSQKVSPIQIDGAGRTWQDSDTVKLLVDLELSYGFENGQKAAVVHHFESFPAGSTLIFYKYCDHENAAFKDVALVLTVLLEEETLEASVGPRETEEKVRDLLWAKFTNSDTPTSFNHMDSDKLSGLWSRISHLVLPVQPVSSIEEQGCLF
Sequence of Neurogenic locus notch homolog protein 2 (Homo sapiens) (Q04721 whole entry, looked up, canonical isoform): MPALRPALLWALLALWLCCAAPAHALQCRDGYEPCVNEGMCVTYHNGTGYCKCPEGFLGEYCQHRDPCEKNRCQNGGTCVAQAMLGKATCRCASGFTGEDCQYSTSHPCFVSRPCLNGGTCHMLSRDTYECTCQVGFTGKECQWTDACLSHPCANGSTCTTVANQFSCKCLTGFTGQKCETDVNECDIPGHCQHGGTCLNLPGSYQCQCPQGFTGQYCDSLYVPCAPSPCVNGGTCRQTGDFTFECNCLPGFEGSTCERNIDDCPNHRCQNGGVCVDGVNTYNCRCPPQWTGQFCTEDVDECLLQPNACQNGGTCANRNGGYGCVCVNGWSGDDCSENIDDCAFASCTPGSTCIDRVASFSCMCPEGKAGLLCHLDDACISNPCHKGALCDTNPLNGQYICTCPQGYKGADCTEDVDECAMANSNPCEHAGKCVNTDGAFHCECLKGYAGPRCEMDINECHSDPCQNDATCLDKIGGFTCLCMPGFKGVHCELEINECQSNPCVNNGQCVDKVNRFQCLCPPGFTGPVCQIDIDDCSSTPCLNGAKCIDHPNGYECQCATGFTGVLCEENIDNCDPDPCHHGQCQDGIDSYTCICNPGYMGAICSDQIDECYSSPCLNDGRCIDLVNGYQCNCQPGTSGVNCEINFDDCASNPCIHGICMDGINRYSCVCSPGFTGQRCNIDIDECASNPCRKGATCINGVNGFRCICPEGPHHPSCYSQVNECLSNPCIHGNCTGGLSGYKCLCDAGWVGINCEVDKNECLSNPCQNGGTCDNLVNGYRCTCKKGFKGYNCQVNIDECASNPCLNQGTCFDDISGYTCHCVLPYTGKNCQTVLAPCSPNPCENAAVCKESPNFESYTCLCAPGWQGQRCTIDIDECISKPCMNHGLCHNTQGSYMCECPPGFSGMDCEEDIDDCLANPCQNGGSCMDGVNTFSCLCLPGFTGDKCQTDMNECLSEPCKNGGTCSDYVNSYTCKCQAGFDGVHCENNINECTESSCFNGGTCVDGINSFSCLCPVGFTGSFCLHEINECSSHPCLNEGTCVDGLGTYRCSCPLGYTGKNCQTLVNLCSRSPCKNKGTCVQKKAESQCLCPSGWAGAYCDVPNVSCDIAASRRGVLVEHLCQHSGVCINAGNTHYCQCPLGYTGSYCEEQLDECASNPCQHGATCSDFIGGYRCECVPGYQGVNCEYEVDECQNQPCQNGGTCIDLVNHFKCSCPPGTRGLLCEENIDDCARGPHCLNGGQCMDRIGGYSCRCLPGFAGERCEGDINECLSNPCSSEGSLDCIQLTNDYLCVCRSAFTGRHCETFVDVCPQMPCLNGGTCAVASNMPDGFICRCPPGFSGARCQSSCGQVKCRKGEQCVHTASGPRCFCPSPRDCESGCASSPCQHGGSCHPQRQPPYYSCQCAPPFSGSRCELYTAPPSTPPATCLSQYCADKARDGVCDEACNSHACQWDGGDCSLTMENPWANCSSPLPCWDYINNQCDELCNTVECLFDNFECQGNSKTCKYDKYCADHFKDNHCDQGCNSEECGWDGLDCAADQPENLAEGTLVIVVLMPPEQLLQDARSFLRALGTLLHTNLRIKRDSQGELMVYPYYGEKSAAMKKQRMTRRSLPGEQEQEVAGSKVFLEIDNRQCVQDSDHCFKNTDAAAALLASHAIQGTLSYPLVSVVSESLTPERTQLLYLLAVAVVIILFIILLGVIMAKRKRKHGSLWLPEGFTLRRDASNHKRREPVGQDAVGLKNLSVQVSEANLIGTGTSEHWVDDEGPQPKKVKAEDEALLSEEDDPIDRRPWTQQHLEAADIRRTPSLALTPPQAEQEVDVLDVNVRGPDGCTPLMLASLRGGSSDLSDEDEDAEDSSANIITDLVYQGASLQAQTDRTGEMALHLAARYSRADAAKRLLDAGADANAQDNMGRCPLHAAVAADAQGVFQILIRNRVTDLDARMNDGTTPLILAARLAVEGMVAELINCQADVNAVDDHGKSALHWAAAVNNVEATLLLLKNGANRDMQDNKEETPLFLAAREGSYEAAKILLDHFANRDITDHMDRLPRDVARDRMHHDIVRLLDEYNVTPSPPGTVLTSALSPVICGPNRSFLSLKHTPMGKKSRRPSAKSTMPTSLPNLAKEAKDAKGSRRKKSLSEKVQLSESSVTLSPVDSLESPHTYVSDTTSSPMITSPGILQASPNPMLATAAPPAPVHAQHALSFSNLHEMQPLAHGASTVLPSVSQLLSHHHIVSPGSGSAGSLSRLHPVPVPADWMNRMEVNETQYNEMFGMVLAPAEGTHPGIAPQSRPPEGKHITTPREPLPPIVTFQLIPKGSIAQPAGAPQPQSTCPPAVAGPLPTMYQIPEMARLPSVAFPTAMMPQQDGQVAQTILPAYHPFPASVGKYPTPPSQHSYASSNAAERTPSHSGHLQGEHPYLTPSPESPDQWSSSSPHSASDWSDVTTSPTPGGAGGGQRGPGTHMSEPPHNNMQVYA
Sequence of Pro-neuregulin-1, membrane-bound isoform (Homo sapiens) (Q02297 whole entry, looked up, the tested form may be a part, canonical isoform): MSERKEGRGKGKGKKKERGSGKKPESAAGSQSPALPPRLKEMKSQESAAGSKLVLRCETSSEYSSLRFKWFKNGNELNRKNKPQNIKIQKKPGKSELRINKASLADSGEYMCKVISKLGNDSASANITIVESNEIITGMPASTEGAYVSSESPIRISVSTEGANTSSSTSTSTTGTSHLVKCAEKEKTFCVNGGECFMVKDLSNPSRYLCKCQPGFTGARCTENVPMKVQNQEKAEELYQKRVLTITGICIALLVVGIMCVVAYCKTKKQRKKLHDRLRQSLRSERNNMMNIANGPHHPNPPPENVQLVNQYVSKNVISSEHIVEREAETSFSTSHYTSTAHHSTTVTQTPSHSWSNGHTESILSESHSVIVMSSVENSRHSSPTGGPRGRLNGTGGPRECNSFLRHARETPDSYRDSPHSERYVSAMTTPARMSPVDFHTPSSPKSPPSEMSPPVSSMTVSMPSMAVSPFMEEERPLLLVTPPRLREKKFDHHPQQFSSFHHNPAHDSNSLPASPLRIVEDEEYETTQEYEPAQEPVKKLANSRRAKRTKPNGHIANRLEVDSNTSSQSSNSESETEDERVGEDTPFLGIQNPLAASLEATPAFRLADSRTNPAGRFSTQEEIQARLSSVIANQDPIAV

Compound	composite z-score [1]	composite z-score [2]	composite z-score [3]	composite z-score [4]	composite z-score [5]	composite z-score [6]	composite z-score [7]	z-score [8]	composite z-score [9]	composite z-score [10]	composite z-score [11]	z-score [12]	z-score [13]	z-score [14]	composite z-score [15]	z-score [16]	composite z-score [17]	composite z-score [18]	composite z-score [19]	composite z-score [20]
COc1ccc([Si](C)(C)[C@H]2[C@H](CC(=O)N3CCC[C@H]3CO)O[C@@]3(C(=O)N(Cc4cccc(N5CCC5=O)c4)c4ccccc43)[C@@H]2C)cc1	-0.226	0.149	0.0496	1	1.01	0.865	1.32	-4.15 (inactive)	0.774	-0.253	1.55	-0.795 (inactive)	0.289 (inactive)	-0.743 (inactive)	2.6	1.24 (inactive)	0.226	1	1.13	0.133
[N-]=[N+]=NCc1ccccc1C[C@]1(C(=O)NCC(O)CO)COC(c2ccc(OCCCO)cc2)=N1 (stereo not given in full)	1.11	2.19	-0.033	-0.329	0.7	1	0.691	-1.03 (inactive)	1.1	-0.318	0.638	-0.319 (inactive)	-3.05 (inactive)	0.113 (inactive)	2.54	1.34 (inactive)	0.841	-0.185	-0.172	0.204
COc1ccc(CCNC(=O)[C@@]2(C)c3ccccc3C(=O)N(Cc3ccccc3)[C@H]2c2ccc(CO)cc2)cc1	-0.277	1.25	0.0626	0.299	1.24	1.67	1.44	-3.66 (inactive)	0.851	0.0286	1.53	-1.25 (inactive)	-1.1 (inactive)	-0.648 (inactive)	3.05	-0.0282 (inactive)	0.166	1.33	1.07	0.0192
Cc1ccc([C@H]2C(C(=O)O)=C[C@@H](C(C)C)N2S(=O)(=O)c2ccc(C)cc2)cc1	-0.0974	-0.304	-0.0667	0.163	1.14	1.19	1.31	-1.57 (inactive)	0.384	-0.287	0.425	-0.763 (inactive)	0.0459 (inactive)	-0.128 (inactive)	3.51	-0.678 (inactive)	-0.0598	-0.0681	0.412	-0.0457
C=CCN1C(=O)[C@@]2(O[C@@H](CCO)[C@H]([Si](C)(C)c3ccc(OC)cc3)[C@H]2C)c2cc(N3C(=O)COc4ccccc43)ccc21	-0.351	0.28	-0.0293	1.02	0.227	1.02	0.746	-1.54 (inactive)	0.975	-0.358	1.45	1.64 (inactive)	0.842 (inactive)	35.4 (active)	1.81	0.375 (inactive)	-0.275	0.17	0.4	-0.178
